The source of these data is the supplement of paper PMC6555819.

The test system of the assay is PPARg:RXRa DBDmut IVT, anti-RXR (DBD mutation: RXRa K156A/R161A, NR concentration 270 nM, RXRa partner concentration 90 nM). In words: PBM binding z-score (relative to random genomic background probes); higher = stronger binding; sequences stand for … in GC…GCGATTGACAGCGTAGAATGAAGG
In outline:
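Random background probes are the reference for binding z-scores. These scores derive from regression-normalized fluorescence on custom Agilent 4×180K protein-binding microarrays incubated 1 h with ligand-free nuclear receptor dimers. Binding was detected with antibodies against each partner (one per run).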
On to CTCGAAAGGTCGGTTGAGGTGAGAATACGGATAA, for which the PBM binding z-score was -0.0519.

TCTGCTAGGTCAGCTGGTCAGCTAACGAGCTGCC had a PBM binding z-score of 2.65. In the case of GCTTGTAGATCATGGTTAAGAAAGACTAAGCTAA it was 0.856. With TCTGCTAGGTCAGTTTGTCAGCTAACGAGCTGCC, the PBM binding z-score amounted to 2.1. As for TCATATAGGTAAATGCTAGTTGAAAGTCCGATCT, the figure is 4.01; as for TCTCGGAGGACACGTAAGGTCAGAGCTCGACATC, 1.32; as for ATGTCTAGGTAAAGATAGTTCAGTGAATGCAAAT, 1.16. Take TATACAGGGTCAAAGTCCAGAGTACGAATGTCGA: the PBM binding z-score amounted to 2.42.

GGAACCAGGGCAAGTTGATAGCAGAGTTTGATGG returned a PBM binding z-score of 4.63. In the case of CCTAGCAGGCCAGGGTCACTGAAGCATTTCGCTT it was 0.0332.

Sequence CGTCCAAGGTCAATGCTAGGACAGTGAAAGCATT yielded a PBM binding z-score of 3.02.

CCTACTGGGCCATTCATAGGTCATTGATCATATG: the PBM binding z-score was found to be 4.46. For CGAACTAGGTGATCCAGGACAGTGAATACATTGA, the PBM binding z-score is 5.95. In the case of ACTAGCAGGTCAAGTTTGGGTCACTCAAACAAAG it was 4.12; in that of TCTCGTAGATCAAGCAGGTTAAGAAAGCCTGAGT, 1.63; in that of GCTGCTAGGTCAGTTTGGTCAGCTAACGGGTACG, 2.93. Regarding CCTACTGGGCCATCAGATCATTGATATCAACGTT, the PBM binding z-score stood at 4.57. The sequence CCGAGTGGGGCAGAAAGGTTACCATACCATCCGG gave a PBM binding z-score of 1.16. As for AGTCAAAGTTCACTAGGTAACCTAAGATTCAGCT, the figure is 3.06; as for TCTAGCAGGCCCGAGGGTCACTCAAGAGGTACGG, 0.262.

Regarding TCGACTAGGTTACCAATGGGGCATTCAGCTTTCT, the PBM binding z-score came to 4.11. For GCGACTGGGGCATCAGCAGGTTAGCATAACTTAA, the PBM binding z-score turned out to be 3.62. In turn, TTACCAAGGTGAGCTGAGCTCGTTGATCCAACTC yielded a PBM binding z-score of 0.946. In turn, AGAACGAGGGCAATAAGTTGATAGCACGGGTGGC showed a PBM binding z-score of 3.47.

In turn, CGTCAAAGATCAACTAAGGTAACGTAAAGCACGC registered a PBM binding z-score of -0.00407. With AGAACGAGGGCAAGCTGAGTTGATAGCAGAGTAG, the PBM binding z-score is 3.94. TTACCAAGGTGAAGGGTCGTTGATGCACGCCTTG came in with a PBM binding z-score of 1.59.

CCGACTGGGGCAGAACGGTTACCATACCATCCGG displayed a PBM binding z-score of 1.2.

The sequence TCATATAGGTGAATGCTAGGTGAAAGTCCGATCT came in with a PBM binding z-score of 6.19. The sequence TGGCCTAGGTCATTGGGCCAGTATAGTACGCATC yielded a PBM binding z-score of 1.95. As to TCTTGTAGGTCAAGCAGGTTAAGAAAGCCTGAGT, the PBM binding z-score is 7.24. In the case of ATCGAAAGGTCGAGGTGATTATAGAGAAAGGGAA it was 0.469; in that of CGAACGAGGGCATGGGTTGATAGCAAATGCCGAT, 2.5; in that of TTATATAGGTAAACAGGTGAAAGTCCGTAAGTTA, 6.54.

On to CCTACTGGGCCAAAAAGGTCATTGAGGCCGATAA, for which the PBM binding z-score turned out to be 3.53. For the sequence CCTACTGGGCCAAAGGTCATTCATTCCAATGCTC, the PBM binding z-score came out at 5.26. As to TAGCCTACGTCAGATCGGGCCAGTATACGCTATA, the PBM binding z-score is -1.07. ATCTCTAGGAAACAAGTTCAGTGAAAGAGAGGAC had a PBM binding z-score of -0.477. In the case of CCAACTAGGTCAGAACAGGACAGTGAAGGATGAT it was 6.64. With CCGACTGCGGCATAAGGTTACCATAAGCCAGCCC, the PBM binding z-score was -0.303.
